According to PubChem BioAssay (NCI):
About 79,000 compounds went through this panel and 15% of them were active in at least one assay; those are over-represented in the sample as a whole. Unmarked numbers belong to inactive results. Active and inactive are the calls of the source. No stated cut-off is given here; in the data, active means growth inhibition above about 70%; inactive means the rest.

Tests used:
[1] = NCI Yeast Anticancer Drug Screen. Data for the rad50 strain (AID 155);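 further: 0% = growth of vehicle-only cultures of the same strain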; details: S. cerevisiae rad50 strain growth inhibition; at 50.0 µM; hits give high values
Outline: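 Yeast carrying a defined DNA repair defect were exposed to test compounds, and growth was compared with vehicle-treated controls to give percent inhibition.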

[2] = NCI Yeast Anticancer Drug Screen. Data for the mec2-1 strain (AID 157); details: S. cerevisiae mec2-1 strain, at 50.0 µM, hits give high values
Outline: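 Yeast mec2-1 mutant treated with compound. Readout: growth inhibition vs vehicle controls.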

[3] = NCI Yeast Anticancer Drug Screen. Data for the sgs1 mgt1 strain (AID 161);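 further: 0% = growth of cultures given vehicle only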; details: S. cerevisiae sgs1 mgt1 strain, at 50.0 µM, hits give high values
Outline: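 Genetically altered yeast, compound exposure, growth inhibition relative to vehicle.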

[4] = NCI Yeast Anticancer Drug Screen. Data for the cln2 rad14 strain (AID 165);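 further: 0% = growth equal to vehicle treated cultures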; details: S. cerevisiae cln2 rad14 strain, at 50.0 µM, hits give high values
Outline: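 cln2 rad14 yeast strain; compound exposure; growth inhibition read vs vehicle controls.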

[5] = NCI Yeast Anticancer Drug Screen. Data for the bub3 strain (AID 167); details: S. cerevisiae bub3 mutant strain, at 50.0 µM, hits give high values
Outline: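 Compounds were applied to a genetically altered yeast strain carrying a cell-cycle control defect. Growth inhibition was scored against vehicle-treated controls.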

[6] = NCI Yeast Anticancer Drug Screen. Data for the mlh1 rad18 strain (AID 175); details: S. cerevisiae mlh1 rad18 strain growth inhibition; at 50.0 µM; hits give high values
Outline: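 Yeast w/ defined DNA-repair lesions; compound exposure; growth vs vehicle controls → % inhibition.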

Row | Structure (SMILES) | growth inhibition [1] | growth inhibition [2] | growth inhibition [3] | growth inhibition [4] | growth inhibition [5] | growth inhibition [6]
1 | CCOP(=O)(O)OCC.[Y] | 13.6% | 7.3% | 6.5% | -16.8% | 6.5% | 11.2%
2 | CCCCOP(=S)(OCCCC)Oc1ccc(Cl)cc1Cl | -4.95% | -41.4% | -0.55% | -0.25% | 17.5% | -1.95%
3 | CCC1(O)N=C(c2ccccc2)c2ccccc2-n2cccc21 (stereo unspecified) | 1.7% | 4.25% | 8.65% | 0.55% | 2.2% | 6.5%
4 | CN1CN(c2ccccc2)C2(CCN(CCCN(C)c3ccc(F)cc3)CC2)C1=O | 0.1% | -0.4% | 6.35% | 5.85% | 3.35% | 17.3%
5 | O=C(CCl)Oc1ccccc1 | -47.1% | -33.5% | -27.1% | -10.8% | -59.5% | -28.1%
6 | O=[N+]([O-])c1ccc(/C=C/c2cc(Cl)ccc2S(=O)(=O)F)c(Cl)c1 | 2.6% | -0.85% | 6.8% | 13.4% | 12.9% | -4.35%
7 | CNC(=O)CCl | 5.65% | 3.4% | -0.45% | -7.15% | -0.75% | 6.4%
8 | O=[N+]([O-])c1cc(S(=O)(=O)F)cc(Cl)c1S | 98.9% (active) | 99% (active) | 98.8% (active) | 90.5% (active) | 98.8% (active) | 98.8% (active)
9 | CCCCOP(=O)(Cc1ccccc1)Oc1ccccc1 (stereo unspecified) | 73% (active) | 32% | 68.8% | 50.4% | 35.3% | 27.6%
10 | CCOC(=O)OC1(c2ccccc2)CCN(C)CC1 | -12.2% | 5.75% | -4.55% | 34.3% | 21.4% | 21.4%
11 | CC(C)NC(=O)N1C2C3CCC(C)(OC3(C)C)C21 (stereo unspecified) | -16.5% | -21.4% | 3.7% | -9.35% | -14.9% | -12.2%
12 | CCC(N)CBr (stereo unspecified) | -9.65% | 1.7% | -9.5% | -16.9% | 5.3% | 8.9%
13 | COC(=O)CCCCCCCCCCN(CCCl)CCCl | 39.6% | 29.1% | 31.9% | 26.2% | 21% | 67%
14 | C=C(Br)C[N+]12CN3CN(CN(C3)C1)C2 | -2% | -6.55% | 2.15% | -6.95% | 2.7% | -17.2%
15 | c1cc[c]([Pb]([S]c2ccccn2)([c]2ccccc2)[c]2ccccc2)cc1 | 99.2% (active) | 99.1% (active) | 99.5% (active) | 99% (active) | 99% (active) | 99.2% (active)
16 | COc1ccc2c3c1OC1C(O)C=CC4C(C2)N(N=O)CCC341 (stereo unspecified) | -3.2% | 9.6% | -4.2% | 11.5% | 5.25% | 21.7%
17 | CC(Cl)CN(CC(C)Cl)c1ccc2c(c1)Cc1cc([N+](=O)[O-])ccc1-2 (stereo unspecified) | 10.3% | 5.7% | 33.7% | 25.9% | 4.5% | 12.7%
18 | O=c1cc(N2CCNCC2)nc2ccccn12 | 2.9% | 4.4% | 4.95% | 1.4% | 6.95% | 6.35%
19 | c1ccc(CCN2CCCCC2)cc1 | 23.2% | -4.6% | 10.4% | -2.45% | -14.5% | 33.9%
20 | CCCCCCCC(=O)[O][Pb]([CH2]C)([CH2]C)[CH2]C | -7.8% | -29.2% | 1.95% | -1.5% | 0% | -21.3%
21 | CC(Br)[N+](=O)[O-] (stereo unspecified) | 28.8% | 4.9% | 5.4% | 13.8% | -8.7% | 5.35%
